High-throughput results deposited in PubChem by several laboratories.
Bead autofluor: counter-screen for toxin protease inhibitors: compound fluorescence; compound autofluorescence counterscreen, microsphere flow cytometry; stronger effect = higher value; fluorescence intensity (no concentration beside the values); actives 3.1% (n = 360,000); AID 624483; in the data active = fluorescence intensity above about 16000; inconclusive = no clear call, values can overlap the other calls
BoNT F protease: BoNT/F light chain protease inhibitors, primary screen, biochemical, flow cytometry, MLPCN library; Botulinum neurotoxin type F light chain protease (Clostridium botulinum); inhibition, % at 10 µM; Multiplex microsphere protease cleavage assay; actives 0.22% (n = 360,000); in the data active = inhibition above about 35%, passing the limit was not always enough; inconclusive = no clear call, values can overlap the other calls
MazEF act: activators of E. coli MazEF toxin-antitoxin RNase, primary screen, biochemical, fluorescence, uHTS. AID 504720, 2011. FAM/BHQ RNA-DNA oligo cleavage fluorescence, 5 h. activation, % at 20 µM. actives 0.32% (n = 350,000); in the data active = activation above about 50%
Anthrax LF inh2: Bacillus anthracis LF protease inhibitors, primary screen, biochemical, multiplex microsphere, MLPCN library | Lethal factor (Bacillus anthracis), P15917 | multiplex microsphere protease cleavage assay | inhibition, % at 10 µM | actives 0.12% (n = 360,000)
BoNT-A LC inh2: BoNT/A light chain protease inhibitors, primary screen, biochemical, flow cytometry, MLPCN library; multiplex microsphere protease substrate cleavage; inhibition, % at 10 µM; Botulinum neurotoxin type A light chain protease (Clostridium botulinum A str. ATCC 3502); actives 0.17% (n = 360,000); AID 588499, 2011
Each line names hits and unclear results; the compound was inactive in the other large screens. The list is not random: actives were taken first. Their share in the collection is about 3.7%. Cut-off read from the data, not from the text of the source, unless noted: active = inhibition above about 30%; inconclusive = no clear call, values can overlap the other calls; inactive = below that.

CN(C)S(=O)(=O)c1ccc(C(=O)OCC2COC(C)(C)O2)cc1 (stereo unspecified)	none
O=C1CSC(c2ccc(Cl)cc2)N1Nc1nc(N2CCOCC2)nc(N2CCOCC2)n1 (stereo unspecified)	none
C=CCn1c(=O)/c(=C\c2ccccn2)s/c1=C(/C#N)C(=O)NCC1CCCO1 (stereo unspecified)	MazEF act 264
Cc1ccc(-n2c(SCC(=O)NCc3ccco3)nnc2-c2cccnc2)c(C)c1	Bead autofluor 22964
Cc1ccc(C)c(SCC(=O)NC(=O)NC2CCCC2)c1	none
CCCN1C(=O)c2ccccc2NC1c1ccc(Cl)c(Cl)c1 (stereo unspecified)	none
Cc1ccc(S(=O)(=O)N2CC3(C)CN(S(=O)(=O)c4ccc(C)cc4)CC(C)(C2)C3=O)cc1	Bead autofluor 22149
O=C(N1CCOCC1)N1CCN(Cc2ccccc2)CC1	Bead autofluor 16289, BoNT-A LC inh2 inconclusive
CN1CCc2c(sc3c2C(=O)NC(/C=C/c2ccco2)N3)C1 (stereo unspecified)	MazEF act 66.1
COc1cccc(CNc2ccc(S(=O)(=O)N3CCCC3)cn2)c1	none
O=C1CCCC(=O)N1c1ccc(NCCOCCO)c([N+](=O)[O-])c1	none
CSC1=C(C#N)C(c2ccccc2C)C(C#N)=C(N)N1 (stereo unspecified)	Bead autofluor 23095, BoNT-A LC inh2 inconclusive
Cc1nnc(SCC(=O)Nc2nc(-c3ccccc3)cs2)n1N	Bead autofluor 22717
CN(Cc1ccccc1Br)C(=O)CN1C(=O)NC2(CCCCCC2)C1=O	none
COc1ccc2nc(N3C(=O)C(O)=C(C(=O)c4ccco4)C3c3ccc(C)o3)sc2c1 (stereo unspecified)	none
O=C(CC(Cc1ccccc1)C(=O)O)Nc1ccc(F)cc1 (stereo unspecified)	BoNT F protease inconclusive
O=C1N(Cc2ccccc2F)c2ccccc2C12OCCCO2	Bead autofluor 20831
CCCCC1Cc2[nH][nH]c(=O)c2C(c2ccc(F)cc2)O1 (stereo unspecified)	none (no result: MazEF act)
Cc1ccccc1Oc1ncnc2sccc12	Bead autofluor 18377
C(COC1CC2CC1C1C2CC2OC21)OC1CC2CC1C1C2CC2OC21 (stereo unspecified)	none
OCC(CO)(CO)N=Cc1c(O)ccc2ccccc12	Bead autofluor 16546
Nc1ccc2ncccc2c1	Bead autofluor 17386, BoNT-A LC inh2 inconclusive
COc1ccc(-n2nc([N+](=O)[O-])c(=NCCC3=CCCCC3)n2O)cc1	none
Cc1ccc(S(=O)(=O)N2CCN(C(=O)CSC(=S)N3CCCC3)CC2)c(C)c1	Bead autofluor inconclusive
C=CCn1c(=NC(=O)c2ccc(S(=O)(=O)N3CCc4ccccc4C3)cc2)sc2cc(S(N)(=O)=O)ccc21	none
CCn1c(SCC(=O)Nc2nccs2)nnc1-c1cccnc1	Bead autofluor inconclusive
Cc1ccc2c(c1)CCCN2C(=O)c1ccco1	Bead autofluor 22783
c1ccc(CSC2=NCCS2)cc1	none
CCOC(=O)Cc1csc(NC(=O)NC2(C(F)(F)F)Oc3ccc(Cl)cc3O2)n1 (stereo unspecified)	none
O=C(CCS(=O)(=O)Cc1ccc(Cl)cc1)NCCCN1CCN(c2ccccc2F)CC1	Bead autofluor 22031
O=C(O)c1ccc(NC(=O)c2ccc3c(c2)C(=O)N(c2ccccc2)C3=O)cc1	BoNT F protease 38
CCc1c(C(=O)NCc2ccc3c(c2)OCO3)[nH]c(C)c1C(C)=O	Bead autofluor 17026
CN(CC(=O)Nc1ccc(F)cc1)C(=O)COC(=O)/C=C/c1ccccc1[N+](=O)[O-]	none (no result: Bead autofluor, BoNT F protease, Anthrax LF inh2, BoNT-A LC inh2)
Clc1ccc(Cl)c(-c2nn3c(COc4ccccc4)nnc3s2)c1	none
Cc1ccc(C(C(=O)NC2CCCCC2)N(C(=O)Cc2c[nH]c3ccccc23)c2ccccc2)o1 (stereo unspecified)	Bead autofluor 20827, BoNT-A LC inh2 inconclusive
CCCN(C(=O)c1ccc(N(C)S(=O)(=O)c2ccc(C)cc2)cc1)C1CCS(=O)(=O)C1 (stereo unspecified)	Anthrax LF inh2 inconclusive
Cn1c(=O)[nH]c(=O)c2c1nc(NC1CCCC1)n2Cc1ccccc1	none
Cc1cc(/C=C2\C(=O)NC(=S)N(C)C2=O)c(C)n1C1CCCCC1	none
CC(=O)OCc1c(C(F)(F)F)nn(C)c1Sc1ccccc1	Bead autofluor 19824
Cc1cc(NC(=O)CSc2nc3ccsc3c(=O)n2Cc2ccccn2)n[nH]1	Bead autofluor 16535
O=C(CCl)N1c2ccccc2Oc2ccc3ccccc3c21	Anthrax LF inh2 34.8, BoNT-A LC inh2 30.8
O=c1ccnc(SCn2nnc3ccccc3c2=O)[nH]1	Bead autofluor 21117
COc1ccccc1OCc1nc2ccccc2[nH]1	Bead autofluor 17050
C=C(C)C1CC=C(C)/C(=N/NC(=O)COc2cccc(C)c2)C1 (stereo unspecified)	Bead autofluor 17668
CCC(Sc1nc(C)cc(=O)[nH]1)C(=O)Nc1nc2c(s1)CCCC2 (stereo unspecified)	Bead autofluor 22164, BoNT-A LC inh2 inconclusive
Cc1cc(C)cc(N(CC(=O)NCCSCc2ccccc2)S(C)(=O)=O)c1	none
COc1cc(NC(=O)c2ccccc2)c(OC)cc1NC(=O)Cc1ccc(Br)cc1	BoNT F protease inconclusive, MazEF act 55
O=S1CCCSC1c1cccnc1 (stereo unspecified)	Bead autofluor 21912
Cc1ccccc1CS(=O)(=O)CCC(=O)NCCCN1CCN(c2ccccc2F)CC1	none
COc1ccc(/C=C/C(=O)C2CC2)cc1COc1cccc(C)c1C	Anthrax LF inh2 30.7
C=C(C)CN1C(=O)C(O)(CC(=O)c2ccc3c(c2)OCCO3)c2ccccc21 (stereo unspecified)	none
CN(C)S(=O)(=O)c1cccc(C(=O)NCCNC(=O)c2cccc(S(=O)(=O)N(C)C)c2)c1	BoNT F protease inconclusive
Cn1c(SCC(=O)OC2CCCCC2)nnc1-c1ccc2c(c1)OCO2	Bead autofluor 21547
CCN1C(=O)CCN(C2CCCC2)c2nc(Nc3ccc(C(=O)NC4CCN(C)CC4)cc3OC)ncc21	none
O=[N+]([O-])c1ccc(/C=N/Nc2nc(N3CCCCC3)nc(N3CCCCC3)n2)o1	Bead autofluor 21202
O=C(CN1C(=O)NC2(CCCC2)C1=O)Nc1nc(-c2ccc(F)cc2)cs1	none
CC(=O)N(C(C)=O)c1c(N2CCCC2)c2ccccc2oc1=O	none
Cc1cc(C)c(C)c(S(=O)(=O)N2CCN(C(=O)c3cc(=O)[nH]c4ccccc34)CC2)c1C	Bead autofluor 20107
O=C1c2cccc3cccc(c23)C(=O)N1c1nccs1	none
O=C(O)/C(=C\c1ccco1)NC(=O)c1cccc2ccccc12	Bead autofluor 20299
N#CC(C#N)=Cc1ccc(-c2ccccc2F)o1	MazEF act 149
CC(C)C(=O)N1CCN(c2ccc([N+](=O)[O-])cc2Cl)CC1	none
O=C(COc1ccc2ccccc2c1)NCC1CCCO1 (stereo unspecified)	none
CCn1cc(CCC(=O)NCCN2CCOCC2)c2ccccc21	BoNT F protease inconclusive
CC(=O)C1=CCC(c2ccccc2)N(S(=O)(=O)c2ccccc2C)C1 (stereo unspecified)	none (no result: MazEF act)
Cc1cc(N2CCCC2)c(C)cc1C=O	Bead autofluor 22088
Cc1c(C(=O)N2CCN(C3CCS(=O)(=O)C3)CC2)oc2c(F)cccc12 (stereo unspecified)	none
